# In the supplement of paper PMC9135407:
# Several values for one entry are separate records, joined by “and”; a condition that tells them apart may be missing. Identical values can stand only once. Counter-ions that a name gives are not always drawn. The campaign covered roughly 5,800 compounds. About 620 (11%) showed activity. For the sample, actives were picked, then their nearest neighbours and some compounds at random. A number with no mark means an inactive call.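 Rule for the calls: active = score above a cut-off or among the top three wells of a plate; in these data no inactive exceeds 0.85.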
# Tested on: primary human hepatic stellate cells (donor 1)
# Assay: scaled lipid accumulation score (0 = DMSO-like, 1 = nortriptyline-like); higher = stronger HSC inactivation (lipid re-accumulation), active = hit call of the paper
# Conditions: 48 h
# [1] = library stock concentration: 10 mM
# [2] = library stock concentration: 15.3 mM
# [3] = library stock concentration: 80 uM
# [4] = library stock concentration: 400 uM
# [5] = library stock concentration: 2 mM
# [6] = library stock concentration: 3.33 mM
# [7] = library stock concentration: 1 mM
structure (smiles),measurement,setting,value
CCCC(CCC)C(=O)O[C@H]1C[C@H]2CC[C@@H](C1)[N+]2(C)C [Anisotropine methyl bromide],scaled lipid accumulation score,[1],0.296
OC[C@H]1O[C@H](O[C@H]2[C@H](O)[C@@H](O)C(O)O[C@@H]2CO)[C@H](O)[C@@H](O)[C@@H]1O (stereo partly drawn),scaled lipid accumulation score,[1],≤ 0
Nc1nc2c(ccc3ccccc32)s1,scaled lipid accumulation score,[1],≤ 0
CC1=C(C)C(=O)C(CCCCC#CCCCC#CCO)=C(C)C1=O [Docebenone],scaled lipid accumulation score,library stock concentration: 6.1 mM,≤ -0.006
CC1=C(C)C(=O)C(CCCCC#CCCCC#CCO)=C(C)C1=O,scaled lipid accumulation score,[1],0.105
same,scaled lipid accumulation score,[2],≤ -0.012
O=C(O)CCNc1cc(N2CCc3ccccc3CC2)nc(-c2cccnc2)n1,scaled lipid accumulation score,[3],≤ 0
same,scaled lipid accumulation score,[4],≤ 0
same,scaled lipid accumulation score,[5],≤ 0
same,scaled lipid accumulation score,[1],≤ 0
CC(C)(C)OC(=O)N[C@H]1CCCCC/C=C\[C@@H]2C[C@@]2(C(=O)NS(=O)(=O)C2CC2)NC(=O)[C@@H]2C[C@@H](OC(=O)N3Cc4cccc(F)c4C3)CN2C1=O [Danoprevir (ITMN-191)],scaled lipid accumulation score,[6],0.049
same,scaled lipid accumulation score,[1],≤ 0
CO[C@H]1C[C@@H]2CC[C@@H](C)[C@@](O)(O2)C(=O)C(=O)N2CCCC[C@H]2C(=O)O[C@H]([C@H](C)C[C@@H]2CC[C@@H](O)[C@H](OC)C2)CC(=O)[C@H](C)/C=C(\C)[C@@H](O)[C@@H](OC)C(=O)[C@H](C)C[C@H](C)/C=C/C=C/C=C/1C [Rapamycin],scaled lipid accumulation score,[3],≤ 0
same,scaled lipid accumulation score,[4],≤ 0
same,scaled lipid accumulation score,[7],≤ 0
same,scaled lipid accumulation score,[5],≤ 0
same,scaled lipid accumulation score,[6],≤ 0
same,scaled lipid accumulation score,[1],≤ 0
CO[C@H]1C[C@@H]2CC[C@@H](C)[C@@](O)(O2)C(=O)C(=O)N2CCCC[C@H]2C(=O)O[C@H]([C@H](C)C[C@@H]2CC[C@@H](O)[C@H](OC)C2)CC(=O)[C@H](C)/C=C(\C)[C@@H](O)[C@@H](OC)C(=O)[C@H](C)C[C@H](C)/C=C/C=C/C=C/1C [Rapamycin (Sirolimus)],scaled lipid accumulation score,[6],0.037
same,scaled lipid accumulation score,[1],≤ 0
O=C1NC(=O)c2c1c(-c1ccccc1)cc1[nH]c3ccc(O)cc3c21,scaled lipid accumulation score,[1],≤ -0.055 and ≤ -0.001
OCCN1CCN(CCCN2c3ccccc3Sc3ccc(C(F)(F)F)cc32)CC1 [Fluphenazine hydrochloride],scaled lipid accumulation score,[1],0.407
OCCN1CCN(CCCN2c3ccccc3Sc3ccc(C(F)(F)F)cc32)CC1,scaled lipid accumulation score,[1],1.34 (active)
OCCN1CCN(CCCN2c3ccccc3Sc3ccc(C(F)(F)F)cc32)CC1 [Fluphenazine dihydrochloride],scaled lipid accumulation score,,0.627
same,scaled lipid accumulation score,[1],≤ -0.07
CC(C)(O)C1CCC(C)(C2C(O)CC3(C)C4CC(OC5OC(CO)C(O)C(O)C5O)C5C(C)(C)C(OC6OCC(O)C(O)C6O)CCC56CC46CCC23C)O1 (stereo not drawn) [Astragaloside A],scaled lipid accumulation score,[6],0.019
same,scaled lipid accumulation score,[1],≤ 0
"CCCCC/C=C\C/C=C\C/C=C\CCCC/C=C\CCC(=O)O [cis-4,10,13,16-Docosatetraenoic Acid]",scaled lipid accumulation score,[7],≤ 0
CCCCC[C@H](O)/C=C/[C@H]1[C@H](O)CC(=O)[C@@H]1C/C=C\CCCC(=O)OC [Prostaglandin E2 methyl ester],scaled lipid accumulation score,[7],≤ 0
C[C@@H](NCCCc1cccc(C(F)(F)F)c1)c1cccc2ccccc12 [Cinacalcet HCl],scaled lipid accumulation score,[6],0.207
same,scaled lipid accumulation score,[1],0.351
O=C1CC(=O)c2c(Cl)c(Cl)c(Cl)c(Cl)c21,scaled lipid accumulation score,[6],≤ -0.009
same,scaled lipid accumulation score,[1],0.011
CC(C)n1cnc2c(NCCc3ccc(O)cc3)nc(-c3csc4ccccc34)nc21 [StemRegenin 1 (SR1)] [listing 1 of 2 here],scaled lipid accumulation score,[1],0.919 (active)
CC(C)n1cnc2c(NCCc3ccc(O)cc3)nc(-c3csc4ccccc34)nc21 [StemRegenin 1 (SR1)] [listing 2 of 2 here],scaled lipid accumulation score,[6],≤ 0
CC(C)n1cnc2c(NCc3ccccc3)nc(NCCO)nc21 [N9-Isopropylolomoucine],scaled lipid accumulation score,[2],≤ -0.012
CC\C=C/C=C/C=C/C=C\CCCCCCCC(=O)O [cis-Parinaric Acid],scaled lipid accumulation score,[7],0.028
CC(C)Oc1ccc(C(=O)c2ccc(NC3=NCCN3)cc2)cc1,scaled lipid accumulation score,[7],0.073
CC(=O)Nc1nc2c(Oc3cc(-c4ccc(C(F)(F)F)cc4)ncn3)cccc2s1,scaled lipid accumulation score,[6],≤ -0.009
same,scaled lipid accumulation score,[1],0.221
CN1CCC(Nc2ncc3ncnc(Nc4ccc(F)c(Cl)c4)c3n2)CC1.Cl.Cl [BIBX 1382 dihydrochloride],scaled lipid accumulation score,[1],1.61 (active)
COc1ccc(F)c(F)c1C(=O)c1cnc(NC2CCN(S(C)(=O)=O)CC2)nc1N,scaled lipid accumulation score,[6],0.082
same,scaled lipid accumulation score,[1],0.057
CCN(CC)CC1CCN(c2ncc3ncnc(Nc4ccc(F)c(Cl)c4)c3n2)CC1.Cl.Cl [BIBU 1361 dihydrochloride],scaled lipid accumulation score,[1],1.06 (active)
COc1ccc(CC(=O)NC(/N=C(\NC#N)Nc2cccc3ncccc23)C(C)(C)C)cc1OC (stereo not drawn),scaled lipid accumulation score,[1],0.014
O=C(O[C@@H]1Cc2c(O)cc(O)cc2O[C@@H]1c1cc(O)c(O)c(O)c1)c1cc(O)c(O)c(O)c1 [Epigallocatechin gallate],scaled lipid accumulation score,[3],≤ 0
same,scaled lipid accumulation score,[4],≤ 0
same,scaled lipid accumulation score,[5],≤ 0
same,scaled lipid accumulation score,[1],≤ 0
O=C(O[C@@H]1Cc2c(O)cc(O)cc2O[C@@H]1c1cc(O)c(O)c(O)c1)c1cc(O)c(O)c(O)c1 [(-)-Epigallocatechin Gallate],scaled lipid accumulation score,[7],≤ 0
Oc1nc(-c2ccc(C(F)(F)F)cc2)nc2c1CSCC2,scaled lipid accumulation score,[7],≤ 0
same,scaled lipid accumulation score,[6],≤ 0
same,scaled lipid accumulation score,[1],≤ 0 and 0.004
c1ccc(Cn2c(-c3ccc(OCC(C4CCNCC4)n4c(-c5ccccc5)nc5ccccc54)cc3)nc3ccccc32)cc1 (stereo not drawn) [Deltarasin],scaled lipid accumulation score,[6],0.766
same,scaled lipid accumulation score,[1],0.104
O=c1[nH]c(=S)[nH]c(-c2ccccc2)c1Cc1c(O)ccc2ccccc12 [Cambinol],scaled lipid accumulation score,[1],0.124
Cc1nc(Nc2n[nH]c3c2CN(C(=O)N[C@H](CN(C)C)c2ccccc2)C3(C)C)c2sccc2n1 [listing 1 of 2 here],scaled lipid accumulation score,[3],≤ -0.016
same,scaled lipid accumulation score,[4],0.092
same,scaled lipid accumulation score,[5],0.522
same,scaled lipid accumulation score,[6],≤ -0.009
same,scaled lipid accumulation score,[1],0.594
Cc1nc(Nc2n[nH]c3c2CN(C(=O)N[C@H](CN(C)C)c2ccccc2)C3(C)C)c2sccc2n1 [listing 2 of 2 here],scaled lipid accumulation score,[1],0.887 (active)
CC(C)CC(=O)Nc1n[nH]c2c1CN(C(=O)C1CCN(C)CC1)C2(C)C,scaled lipid accumulation score,[3],≤ 0
same,scaled lipid accumulation score,[4],0.21
same,scaled lipid accumulation score,[5],0.029
same,scaled lipid accumulation score,[6],0.199
same,scaled lipid accumulation score,[1],≤ 0 and 0.015
Cc1nn(C)c(COc2ccc(N3CCN(S(=O)(=O)N(C)C)CC3)cc2)c1-c1cccc2c(CCCOc3cccc4ccccc34)c(C(=O)O)n(CCN3CCOCC3)c12,scaled lipid accumulation score,[3],≤ -0.001
same,scaled lipid accumulation score,[4],≤ -0.001
same,scaled lipid accumulation score,[5],≤ -0.001
same,scaled lipid accumulation score,[1],≤ -0.001
CCCCCCCCCCCCCCCCCCN(CCCCCCCCCCCCCCCCCC)CCCN(CCO)CCO [Avridine],scaled lipid accumulation score,[1],≤ 0
N[C@@H](Cn1ccc(=O)c(O)c1)C(=O)O [L-Mimosine from Koa hoale seeds],scaled lipid accumulation score,[1],≤ 0
O=C(c1ccc(OCCN2CCCCC2)cc1)c1c(-c2ccc(O)cc2)sc2cc(O)ccc12,scaled lipid accumulation score,[1],0.798
c1cc(OCCN2CCCCC2)cc(-c2n[nH]c3ccc(-c4ncn[nH]4)cc23)c1,scaled lipid accumulation score,[1],1.72 (active)
Cl.c1cc(OCCN2CCCCC2)cc(-c2n[nH]c3ccc(-c4nc[nH]n4)cc23)c1,scaled lipid accumulation score,[1],1.28 (active)
O=C(OCCN1CCCCC1)c1c[nH]c2ccccc12,scaled lipid accumulation score,[1],0.289
O=C(c1ccc(OCCN2CCCCC2)cc1)c1c(-c2ccc(O)cc2)sc2cc(O)ccc12 [Raloxifene HCl],scaled lipid accumulation score,[6],≤ 0
same,scaled lipid accumulation score,[1],0.575
c1ccc(-c2nn3c(c2-c2ccnc4cc(OCCN5CCOCC5)ccc24)CCC3)nc1,scaled lipid accumulation score,[3],≤ -0.001
same,scaled lipid accumulation score,[4],≤ -0.001
same,scaled lipid accumulation score,[5],≤ -0.001
same,scaled lipid accumulation score,[1],≤ -0.001
O=C(c1ccc(OCCN2CCCCC2)cc1)c1c(-c2ccc(O)cc2)sc2cc(O)ccc12 [Raloxifene hydrochloride],scaled lipid accumulation score,,0.032
same,scaled lipid accumulation score,[1],0.661 and 0.376
c1cc(OCCN2CCCCC2)cc(-c2n[nH]c3ccc(-c4nnc[nH]4)cc23)c1,scaled lipid accumulation score,[3],≤ -0.016
same,scaled lipid accumulation score,[4],≤ -0.016 and ≤ -0.005
same,scaled lipid accumulation score,[5],≤ -0.016 and 0.022
CCCCC[C@H](O)/C=C/C1=C(C/C=C\CCCC(=O)O)C(=O)CC1 [Prostaglandin B2],scaled lipid accumulation score,[7],≤ 0 and ≤ -0.021
CC(=N)NCCCC[C@H](N)C(=O)O [L-NIL hydrochloride],scaled lipid accumulation score,[1],0.025
CCCCCCCCCCCC(=O)c1nc2ncccc2o1,scaled lipid accumulation score,[7],≤ 0
CCCCC/C=C\C/C=C\CCCCCCCC(=O)NCC(=O)O [N-linoleoylglycine],scaled lipid accumulation score,[7],≤ -0.021
CCCCC(CC)COc1ccc(-c2nc(-c3ccc(OC)cc3)nc(-c3ccc(OCC(CC)CCCC)cc3O)n2)c(O)c1 (stereo not drawn),scaled lipid accumulation score,[1],≤ 0
"CCCCCC=CCC=CCCCCCCCCCC(=O)O [11(Z),14(Z)-Eicosadienoic Acid]",scaled lipid accumulation score,[7],≤ 0
Cc1cccc(Nc2nc(-c3ccncc3)cs2)c1 [listing 1 of 2 here],scaled lipid accumulation score,[7],≤ 0
Oc1ccc(Nc2nc(-c3ccc(Cl)cc3)cs2)cc1 [Sphingosine Kinase Inhibitor 2],scaled lipid accumulation score,[7],0.058
Cc1cccc(Nc2nc(-c3ccncc3)cs2)c1 [listing 2 of 2 here],scaled lipid accumulation score,[6],0.881 (active)
same,scaled lipid accumulation score,[1],1.24 (active)
Oc1ccc(Nc2nc(-c3ccc(Cl)cc3)cs2)cc1,scaled lipid accumulation score,[3],≤ -0.001
same,scaled lipid accumulation score,[4],≤ -0.001
same,scaled lipid accumulation score,[5],≤ -0.001
same,scaled lipid accumulation score,[6],≤ -0.009
same,scaled lipid accumulation score,[1],0.141 and 0.011
